Experimental data reported in PubChem BioAssay (Tox21).
Inconclusive results are not listed. The source made the active and inactive calls. Unless noted, calls come from the whole dose curve; as a rule, active = well fitted curve in the direction sought with a large enough effect in the repeat runs; inconclusive = weak or mixed curves; inactive = no such curve, though single readings can be large; an effect the other way counts as inactive or inconclusive.

Assays:
[1] = qHTS assay to identify small molecule agonists of the estrogen receptor alpha (ER-alpha) signaling pathway in the presence of an antagonist - cell viability counter screen (AID 1259386);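 note: series mostly up to about 92 µM; cells exposed to compounds for 22 h at 37 °C before the viability read; nearly all actives have a fitted effect of over 30% in size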
Procedure, shortened: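 Cytotoxicity was measured in parallel with the ERE-luciferase agonist screen, in the same wells. The cells were VM7Luc4E2, which endogenously express ER-alpha, and treatment was with compounds plus 10.0nM ICI-182,780 for 22hr.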

[2] = molecular target: Progesterone receptor (Homo sapiens) (UniProt P06401); assay: qHTS assay to identify small molecule antagonists of the progesterone receptor (PR) signaling pathway (AID 1346795; active = well fitted inhibition curve with a large enough effect in the signal ratio in the repeat runs, not every such curve was filed as active; the % refers to the signal ratio)
Procedure, shortened: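 Antagonist mode with agonist R5020 at 1 nM final and 16 hr incubation at 37C. Reporter was beta-lactamase driven by UAS in HEK293T (PR-UAS-bla), 2% charcoal-stripped serum; signal from LiveBLAzer FRET substrate, 2 hr at room temperature.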

[3] = qHTS assay to identify small molecule antagonists of the progesterone receptor (PR) signaling pathway - cell viability counter screen (AID 1346798); note: series mostly up to about 92 µM; nearly all actives have a fitted effect of over 50% in size
Procedure, shortened: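 Cytotoxicity read as CellTiter-Glo luminescence (30 min, room temperature) in the same wells as the beta-lactamase readout. HEK293T PR-UAS-bla cells in charcoal-stripped 2% FBS received compound and R5020, then 16 h at 37C, 5% CO2.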

[4] = qHTS assay to identify small molecule agonists of the progesterone receptor (PR) signaling pathway - cell viability counter screen (AID 1346799; calls by dose curve; note: nearly all actives have a fitted effect of over 45% in size)
Procedure, shortened: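 Cytotoxicity measured by CellTiter-Glo luminescence (30 min, RT) in the same wells as the PR beta-lactamase agonist read. Those HEK293T cells had 16 h compound treatment at 37 C in 2% charcoal-stripped FBS medium.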

[5] = qHTS assay to identify small molecule antagonists of the TGF-beta/Smad signaling pathway - cell viability counter screen (AID 1346824); note: nearly all actives have a fitted effect of over 50% in size
Procedure, shortened: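 SBE-bla HEK 293T cells were plated overnight at 37 C, then given compounds in DMSO plus TGF-beta1 (added as 0.25 ng/mL solution) for 5 hr. After the bla read, CellTiter-Glo was added to the same wells and luminescence read after 30 min at room temperature.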

[6] = qHTS assay to identify small molecule agonists of the TGF-beta/Smad signaling pathway - cell viability counter screen (AID 1346829); note: top concentration of the series differs between compounds; nearly all actives have a fitted effect of over 45% in size
Procedure, shortened: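 CellTiter-Glo luminescence readout; SBE-bla HEK 293T cells, overnight plating, compound 5 hr at 37 C/5% CO2, then bla substrate 2 hr RT, then CellTiter-Glo 30 min RT.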

[7] = qHTS assay to identify small molecule agonists of the TGF-beta/Smad signaling pathway (AID 1346859; active = well fitted activation curve with a large enough effect in the signal ratio in the repeat runs, not every such curve was filed as active; the % refers to the signal ratio; note: series mostly up to about 77 µM)
Procedure, shortened: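 Fluorescence (ex 405 nm; em 460 and 530 nm) was read 2 h after LiveBLAzer FRET substrate at RT. The preceding compound treatment of overnight-plated SBE-bla HEK293T cells lasted 5 h at 37 C.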

[8] = molecular target: Thyrotropin-releasing hormone receptor (Homo sapiens) (UniProt P34981); assay: qHTS assay to identify small molecule antagonists of the thyrotropin-releasing hormone receptor (TRHR) signaling pathway (AID 1346877; active = well fitted inhibition curve with a large enough effect in the repeat runs, not every such curve was filed as active; note: series mostly up to about 51 µM)
Procedure, shortened: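 Antagonism is measured as suppression of the calcium response to 1 nM TRH in TRHR-HEK293 cells that have been dye-loaded for 2 h at 37 °C after overnight plating. Each compound is tested at 15 concentrations in triplicate.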

[9] = molecular target: Thyrotropin-releasing hormone receptor (Homo sapiens) (UniProt P34981); assay: qHTS assay to identify small molecule agonists of the thyrotropin-releasing hormone receptor (TRHR) signaling pathway (AID 1346891; calls by dose curve; note: series mostly up to about 58 µM)
Procedure, shortened: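 Agonist-mode intracellular calcium readout: kinetic fluorescence over 3 min at 1 s intervals after compound addition to TRHR-HEK293 cells (18 h seeded, 2 h dye-loaded at 37 C). Fifteen concentrations, triplicates.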

[10] = molecular target: Progesterone receptor (Homo sapiens) (UniProt P06401); assay: qHTS assay to identify small molecule agonists of the progesterone receptor (PR) signaling pathway (AID 1346784; calls by dose curve; note: nearly all actives have a fitted effect of over 30% in size)
Procedure, shortened: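 Agonist qHTS: compounds pinned onto 3,000 PR-UAS-bla HEK 293T cells per well in charcoal-stripped serum medium, 16hr at 37C, then beta-lactamase activity measured by LiveBLAzer FRET fluorescence after 2 hours at room temperature.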
% is set by controls: 0 for no effect and ±100 for the full control effect.

Progesterone receptor (Homo sapiens), sequence (P06401 whole entry, looked up): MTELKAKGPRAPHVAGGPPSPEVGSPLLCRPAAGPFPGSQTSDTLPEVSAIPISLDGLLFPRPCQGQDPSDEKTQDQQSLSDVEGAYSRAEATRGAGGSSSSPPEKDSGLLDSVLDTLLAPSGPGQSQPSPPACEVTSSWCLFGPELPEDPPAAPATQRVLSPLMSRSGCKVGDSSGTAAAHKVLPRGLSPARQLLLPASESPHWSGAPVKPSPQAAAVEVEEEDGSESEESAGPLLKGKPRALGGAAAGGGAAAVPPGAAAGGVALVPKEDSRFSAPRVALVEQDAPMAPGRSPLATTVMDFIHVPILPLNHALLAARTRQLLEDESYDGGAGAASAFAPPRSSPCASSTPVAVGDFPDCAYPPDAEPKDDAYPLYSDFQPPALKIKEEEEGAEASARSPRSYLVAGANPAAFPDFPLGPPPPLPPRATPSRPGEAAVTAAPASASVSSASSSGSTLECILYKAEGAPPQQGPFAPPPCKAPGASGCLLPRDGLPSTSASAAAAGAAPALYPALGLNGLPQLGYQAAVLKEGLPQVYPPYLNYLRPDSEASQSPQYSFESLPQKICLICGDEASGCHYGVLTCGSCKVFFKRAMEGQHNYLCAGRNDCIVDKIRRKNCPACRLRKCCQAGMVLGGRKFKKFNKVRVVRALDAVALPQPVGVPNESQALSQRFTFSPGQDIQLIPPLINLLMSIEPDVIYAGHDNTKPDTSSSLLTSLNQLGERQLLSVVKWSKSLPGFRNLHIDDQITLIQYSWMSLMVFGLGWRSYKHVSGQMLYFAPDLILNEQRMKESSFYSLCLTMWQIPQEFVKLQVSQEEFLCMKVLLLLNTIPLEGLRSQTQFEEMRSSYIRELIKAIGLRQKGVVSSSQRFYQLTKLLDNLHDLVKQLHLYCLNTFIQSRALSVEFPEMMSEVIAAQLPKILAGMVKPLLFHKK
Thyrotropin-releasing hormone receptor (Homo sapiens), sequence (P34981 whole entry, looked up): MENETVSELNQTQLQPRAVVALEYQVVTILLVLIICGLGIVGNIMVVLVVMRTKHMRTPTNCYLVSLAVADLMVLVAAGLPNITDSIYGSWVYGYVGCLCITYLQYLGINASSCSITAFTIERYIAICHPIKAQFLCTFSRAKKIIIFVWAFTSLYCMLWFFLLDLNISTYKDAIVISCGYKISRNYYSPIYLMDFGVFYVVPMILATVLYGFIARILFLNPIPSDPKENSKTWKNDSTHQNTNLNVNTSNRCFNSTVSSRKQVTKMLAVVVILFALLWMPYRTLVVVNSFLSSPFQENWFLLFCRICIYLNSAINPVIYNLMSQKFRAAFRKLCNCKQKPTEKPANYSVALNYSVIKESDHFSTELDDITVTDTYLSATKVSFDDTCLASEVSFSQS

CC(C)CCCC(C)(C)O
inactive: Potency [1] | Potency [2] | Potency [3] | Potency [4] | outcome [5] | outcome [6] | outcome [7]

Nc1cccc(O)c1
inactive: Potency [1] | Potency [2] | Potency [3] | Potency [4] | outcome [5] | outcome [6] | outcome [7] | outcome [8] | outcome [9]

CCCCC(CC)COCCO (configuration not stated)
inactive: Potency [1] | Potency [10] | Potency [4] | outcome [6] | outcome [7] | outcome [8] | outcome [9]

CN(C)c1ccc(C=O)cc1
inactive: Potency [1] | Potency [2] | Potency [3] | Potency [4] | outcome [5] | outcome [6] | outcome [7] | outcome [8] | outcome [9]

COC(=O)CCCCCCCC(=O)OC
inactive: Potency [1] | Potency [10] | Potency [3] | outcome [5] | outcome [6] | outcome [7] | outcome [8] | outcome [9]

N[C@@H](CCC(=O)N[C@@H](CS)C(=O)NCC(=O)O)C(=O)O
inactive: activity change, negative = cytotoxicity [1] 5.49% [at 19 µM] | activation [10] -0.471% [at 19 µM] | activity change, negative = cytotoxicity [4] 3.29% [at 19 µM] | viability change, negative = cytotoxic [5] 18.5% [at 15.8 µM] | activity change, negative = cytotoxicity [6] 1.41% [at 15.8 µM] | activation [7] 1.79% [at 15.8 µM]

COC(=O)[C@@H]1[C@H]2C[C@H]3c4[nH]c5ccccc5c4CCN3C[C@@H]2CC[C@@H]1O
inactive: Potency [1] | Potency [10] | Potency [3] | outcome [6] | outcome [7] | outcome [8] | outcome [9]

CCC(CC)CO
inactive: Potency [1] | Potency [2] | Potency [3] | Potency [4] | outcome [5] | outcome [6] | outcome [7] | outcome [8] | outcome [9]

CC(C)C(=O)OCc1cccc(OC(=O)[C@@H]2N3C(=O)[C@@H](NC(=O)Cc4ccccc4)[C@H]3SC2(C)C)c1
inactive: Potency [1] | Potency [2] | Potency [3] | Potency [4] | outcome [5] | outcome [6] | outcome [7] | outcome [8] | outcome [9]

CC(C)N(c1ccccc1)C(C)C
inactive: Potency [1] | Potency [10] | Potency [3] | Potency [4] | outcome [6] | outcome [7]

CC(C)CC(C)CC(C)CC(C)COC(=O)c1ccccc1C(=O)OCC(C)CC(C)CC(C)CC(C)C (configuration not stated)
inactive: Potency [1] | Potency [2] | Potency [3] | Potency [4] | outcome [5] | outcome [6] | outcome [7] | outcome [8] | outcome [9]

O=C(Nc1ccc(Cl)c(Cl)c1)C1CC1
inactive: Potency [1] | Potency [10] | Potency [3] | outcome [5] | outcome [6] | outcome [7] | outcome [8] | outcome [9]

O=C(NCC(O)CO)c1c(I)c(C(=O)NCC(O)CO)c(I)c(N(CCO)C(=O)CO)c1I (configuration not stated)
inactive: Potency [1] | Potency [2] | Potency [3] | Potency [4] | outcome [5] | outcome [6] | outcome [7] | outcome [8] | outcome [9]

OCCCCC(O)CO (configuration not stated)
inactive: Potency [1] | Potency [2] | Potency [3] | outcome [5] | outcome [6] | outcome [7] | outcome [8] | outcome [9]

COc1cc(N)ccc1C
inactive: Potency [1] | Potency [10] | Potency [3] | outcome [7]

O=C(CCN1CCN(CCO)CC1)N1c2ccccc2Sc2ccc(C(F)(F)F)cc21
inactive: Potency [1] | Potency [10] | Potency [3] | outcome [5] | outcome [6] | outcome [7] | outcome [8] | outcome [9]

CC(C)C[C@H](NC(=O)CNC(=O)[C@H](Cc1ccc(O)cc1)NC(=O)[C@H](CO)NC(=O)[C@H](Cc1c[nH]c2ccccc12)NC(=O)[C@H](Cc1cnc[nH]1)NC(=O)[C@@H]1CCC(=O)N1)C(=O)N[C@@H](CCCN=C(N)N)C(=O)N1CCC[C@H]1C(=O)NCC(N)=O (stereo in doubt)
inactive: Potency [1] | Potency [2] | Potency [3] | outcome [5] | outcome [6] | outcome [7] | outcome [8] | outcome [9]

CC(C)(C)c1cc(CCC(=O)NN)cc(C(C)(C)C)c1O
inactive: Potency [1] | Potency [2] | Potency [3] | Potency [4] | outcome [5] | outcome [6] | outcome [7] | outcome [8] | outcome [9]

CN1C(C)(C)CCCC1(C)C
inactive: Potency [1] | Potency [10] | Potency [4] | outcome [6] | outcome [7] | outcome [8] | outcome [9]

CCc1ccc(C=O)cc1
inactive: Potency [1] | Potency [10] | Potency [4] | outcome [6] | outcome [7] | outcome [8] | outcome [9]

CC(=O)N[C@@H](CCC(=O)O)C(=O)O
inactive: Potency [1] | Potency [2] | Potency [3] | Potency [4] | outcome [5] | outcome [7] | outcome [8] | outcome [9]

O=C1CC(c2ccc(Cl)cc2)CC(=O)N1
inactive: Potency [1] | Potency [10] | Potency [4] | outcome [5] | outcome [6] | outcome [7] | outcome [8] | outcome [9]

CCN(CC)CC(=O)Nc1c(C)cccc1C
inactive: Potency [1] | Potency [2] | Potency [3] | Potency [4] | outcome [5] | outcome [6] | outcome [7] | outcome [8] | outcome [9]

CCOC(=O)CC(=O)c1ccccc1
inactive: Potency [1] | Potency [10] | Potency [4] | outcome [5] | outcome [6] | outcome [7] | outcome [8] | outcome [9]
